Reference: PubChem BioAssay (NCI)
Compounds without any hit were thinned out: in the full panel of roughly 79,000, 15% have a hit. Cut-off read from the data, not from the text of the source: active = growth inhibition above about 70%; inactive = the rest.

Tests used:
[1] = NCI Yeast Anticancer Drug Screen. Data for the rad50 strain (AID 155);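 note: 0% = growth of vehicle-only cultures of the same strain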; details: S. cerevisiae rad50 strain growth inhibition; at 50.0 µM; stronger effect = higher value
In short: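 Yeast carrying a defined DNA repair defect were exposed to test compounds, and growth was compared with vehicle-treated controls to give percent inhibition.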

[2] = NCI Yeast Anticancer Drug Screen. Data for the mec2-1 strain (AID 157); details: S. cerevisiae mec2-1 strain, at 50.0 µM, stronger effect = higher value
In short: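 Using mec2-1 yeast: add compound, measure growth, express inhibition versus vehicle-treated cultures.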

[3] = NCI Yeast Anticancer Drug Screen. Data for the sgs1 mgt1 strain (AID 161);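 note: 0% = growth of cultures given vehicle only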; details: S. cerevisiae sgs1 mgt1 strain, at 50.0 µM, stronger effect = higher value
In short: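 Percent growth inhibition was derived by comparing compound-exposed mutant yeast with vehicle-exposed cultures. The strain carries alterations in DNA damage repair.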

[4] = NCI Yeast Anticancer Drug Screen. Data for the cln2 rad14 strain (AID 165);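 note: 0% = growth equal to vehicle treated cultures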; details: S. cerevisiae cln2 rad14 strain, at 50.0 µM, stronger effect = higher value
In short: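 Yeast strain cln2 rad14, bearing defects in cell cycle control and DNA repair, serves as the test system; values reflect growth inhibition compared with vehicle.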

[5] = NCI Yeast Anticancer Drug Screen. Data for the bub3 strain (AID 167); details: S. cerevisiae bub3 mutant strain, at 50.0 µM, stronger effect = higher value
In short: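 Compounds were applied to a genetically altered yeast strain carrying a cell-cycle control defect. Growth inhibition was scored against vehicle-treated controls.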

[6] = NCI Yeast Anticancer Drug Screen. Data for the mlh1 rad18 strain (AID 175); details: S. cerevisiae mlh1 rad18 strain growth inhibition; at 50.0 µM; stronger effect = higher value
In short: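 Steps: expose repair-defective yeast to compound; measure growth; express inhibition against vehicle-treated controls.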

Measured: growth inhibition

CC(=O)C1CCC(C)(O)CC1=O (configuration not stated)
inactive: [1] -0.6% | [2] -18% | [3] -14.5% | [4] -9.35% | [5] -8.4% | [6] -3.65%

COC(=O)c1ccccc1C1CN=NC12Cc1cc(C)ccc1C2=O (configuration not stated)
inactive: [1] -3.25% | [2] 14.2% | [3] -10.4% | [4] -34.4% | [5] -3.5% | [6] -14.8%

Cc1cc(C)c(-c2cc(C(O)C3OC4OC(C)(C)OC4C3O)on2)c(C)c1 (configuration not stated)
inactive: [1] 15.3% | [2] -0.9% | [3] -1.3% | [4] 9.25% | [5] 0.8% | [6] 0.3%

C=C1CCCCCCCCCCC1S(=O)c1ccccc1 (configuration not stated)
inactive: [1] 14.5% | [2] 14.3% | [3] 4.15% | [4] -6.6% | [5] -5.4% | [6] 31.5%

CCOC(=O)C(N=Nc1ccc(C)cc1Br)C(C)=O (configuration not stated)
inactive: [1] 16.2% | [2] 13.9% | [3] 24.9% | [4] 15.6% | [5] 22.4% | [6] 24.1%

CCOc1ccccc1NC(=O)CC1SC(=Nc2ccc([N+](=O)[O-])cc2)NC1=O (configuration not stated)
inactive: [1] 24.6% | [2] 20.9% | [3] 10.3% | [4] 10.9% | [5] -13.3% | [6] -12.8%

CCCCOCCOCCOC(=O)c1ccc(C)cc1
inactive: [1] 3.9% | [2] -11% | [3] -13.8% | [4] -49.9% | [5] 46% | [6] 11%

CC(O)C(C)(C)[N+](=O)[O-] (configuration not stated)
inactive: [1] 0.45% | [2] -1.55% | [3] -7% | [4] -4.25% | [5] 2.8% | [6] 1.75%

COC(=O)C(Cc1nc2ccccc2[nH]c1=O)C(=O)C(=O)Nc1ccc(OC)cc1[N+](=O)[O-] (configuration not stated)
inactive: [1] -14.4% | [2] -9.5% | [3] 14.3% | [4] -77.2% | [5] -1.4% | [6] 5.5%

O=C1CCC(=O)N1n1c(Cc2ccc(Cl)cc2)n[nH]c1=O
inactive: [1] 17.4% | [2] 8.5% | [3] 19.1% | [4] 4.85% | [5] 12.8% | [6] -44.6%

CC(=O)Nc1cccc(O)c1
inactive: [1] 18.4% | [2] 5.3% | [3] 25.1% | [4] -13.8% | [5] -8.7% | [6] 22.6%

O=C(Nc1nc2ccc([N+](=O)[O-])cc2s1)C(=O)C(C(=O)c1ccncc1)C1OC(=O)c2ccccc21 (configuration not stated)
inactive: [1] 24.1% | [2] 9.25% | [3] -19.5% | [4] 39.2% | [5] 49.8% | [6] 27.3%

Cc1noc2c1NC(=O)OCC2
inactive: [1] 2.9% | [2] 1.45% | [3] -3.85% | [4] -2% | [5] 10.6% | [6] -15.1%

O=C(c1ccccc1)[C@@H]1C[C@H](Sc2ccccc2)c2cc(Cl)ccc2N1
inactive: [1] 39.7% | [2] -10.5% | [3] 4.1% | [4] 23.8% | [5] 0.8% | [6] -3.5%

O=C(CC(O)(C(F)(F)F)C(F)(F)F)c1ccc(Br)cc1
inactive: [1] 4.35% | [2] 19.6% | [3] 5.45% | [4] -8.25% | [5] 14.1% | [6] 49.4%

CC12CCC(O)CC1=CCC1C2CCC2(C)C1CCC21SCCS1 (configuration not stated)
inactive: [1] 2.35% | [2] 9.7% | [3] 20.2% | [4] 14.4% | [5] 13.8% | [6] 13%

Cc1ccc(P(=O)(O)O)cc1C
inactive: [1] -18.2% | [2] -7.3% | [3] 0.3% | [4] -2.1% | [5] -7.75% | [6] -10.4%

CC(=O)Oc1ccc2c(c1)CC[C@@H]1C2[C@@H](O[N+](=O)[O-])C[C@@]2(C)C1CC[C@@H]2O[N+](=O)[O-] (some centres not stated)
inactive: [1] 24.4% | [2] 7.9% | [3] 15.2% | [4] 10.1% | [5] 10.1% | [6] 14.8%

Cc1cc2c(C(C)C)c(O)c(O)c(C=Nc3ccc4ccccc4c3)c2c(O)c1-c1c(C)cc2c(C(C)C)c(O)c(O)c(C=Nc3ccc4ccccc4c3)c2c1O
inactive: [1] 7.3% | [2] -5.2% | [3] -6.15% | [4] -42.1% | [5] -4.6% | [6] 1.2%

CS1(C)=NC(=O)C2=C(N=1)c1ccccc1S2(=O)=O
inactive: [1] -10.9% | [2] -6% | [3] -19% | [4] -19.6% | [5] 1.85% | [6] -7.85%

O=C1C=Cn2cc(-c3ccccc3)c(-c3ccccc3)c21
inactive: [1] -13.3% | [2] -10.3% | [3] -14% | [4] 19.9% | [5] -18.1% | [6] -9.2%

Cc1cc(O)ccc1N=Nc1ccc(S(=O)(=O)O)cc1
inactive: [1] -26.8% | [2] -10.2% | [3] -10.6% | [4] 2.55% | [5] 4.55% | [6] -12.5%

CCOC(C#CC(C)=O)OCC
inactive: [1] 31.1% | [2] 31.3% | [3] 22.9% | [4] 6.65% | [5] 46% | [6] 47.9%

Cc1cc2c(=O)[nH]c(=S)[nH]c2cn1
inactive: [1] 8% | [2] 7% | [3] -11.4% | [4] -0.35% | [5] 6.8% | [6] -3.6%

CN(C)/C(=N/C(=O)Nc1ccccc1)SCc1ccccc1
inactive: [1] -10.5% | [2] -3.9% | [3] 0.45% | [4] -32% | [5] -9.1% | [6] -1.2%

[O-][N+]1=CCCC1
inactive: [1] 4.4% | [2] -13.9% | [3] -0.65% | [4] -5.5% | [5] -0.2% | [6] -16.4%

CCN1c2nc3ccccc3nc2N(CC)c2nc3ccccc3nc21
inactive: [1] -30.1% | [2] 12.5% | [3] 23.9% | [4] 6.55% | [5] 3.45% | [6] 5.3%

C=C(CN(C)C)C(=O)c1ccc(C(=O)C(=C)CN(C)C)cc1
inactive: [1] -1.4% | [2] 6.85% | [3] 2.2% | [4] -2.15% | [5] 0.65% | [6] 6.4%

CCCC(CCO)(CCO)c1ccccc1
inactive: [1] 16.6% | [2] -30.4% | [3] -9.65% | [4] 10.9% | [5] 8.1% | [6] -5.7%

COc1ccc(C(CN)c2ccc(N)cc2)cc1 (configuration not stated)
inactive: [1] 8.8% | [2] 10.7% | [3] 1.6% | [4] 2.9% | [5] -13.4% | [6] -5.05%

N#C/C=C\c1ccc(C#N)cc1
inactive: [1] 28.1% | [2] -1.5% | [3] 20.3% | [4] 6.85% | [5] 25.1% | [6] 19.9%

BrC=C1c2ccccc2-c2ccccc21
inactive: [1] 5.45% | [2] -7.35% | [3] 3.9% | [4] 22.6% | [5] 2.35% | [6] 4.55%

COC1OCC(NC(C)=O)C(OC(C)=O)C1OC(C)=O (configuration not stated)
inactive: [1] 12.4% | [2] -13.1% | [3] -4.1% | [4] 2.35% | [5] -1.3% | [6] -8%

O=NSC(c1ccccc1)(c1ccccc1)c1ccccc1
inactive: [1] 1.65% | [2] -24.2% | [3] 1.6% | [4] -28.1% | [5] -9.25% | [6] 0%

CC(=O)NC1=C(C)C(=O)c2c(nc3n2CCC3OC(=O)c2ccccc2)C1=N (configuration not stated)
inactive: [1] 15% | [2] -8.3% | [3] 22% | [4] 6% | [5] 26.9% | [6] -34%

CCCCCc1c(-c2n[nH]c(C)c2CCCCC)n[nH]c1C
inactive: [1] 5.55% | [2] -6.05% | [3] -9.1% | [4] -7.85% | [5] -31.6% | [6] 1.8%

NC(=O)NC(=O)NCc1ccccc1
inactive: [1] -1.35% | [2] 0.35% | [3] -12.8% | [4] -7.65% | [5] 6.6% | [6] -4.9%
